The values below come from PubChem BioAssay (NCATS).

Results filed as inconclusive are left out. Active and inactive are the calls of the source. The call rests on the fitted dose curve; in most records, active means well fitted activation curve with a large enough effect; inconclusive means small, poorly fitted or top-dose-only effect; inactive means no such curve, though single readings can be large or run the other way.
Potency means the concentration at half of the fitted maximal effect.

Cellular tumor antigen p53 (Homo sapiens), sequence (P04637 whole entry, looked up): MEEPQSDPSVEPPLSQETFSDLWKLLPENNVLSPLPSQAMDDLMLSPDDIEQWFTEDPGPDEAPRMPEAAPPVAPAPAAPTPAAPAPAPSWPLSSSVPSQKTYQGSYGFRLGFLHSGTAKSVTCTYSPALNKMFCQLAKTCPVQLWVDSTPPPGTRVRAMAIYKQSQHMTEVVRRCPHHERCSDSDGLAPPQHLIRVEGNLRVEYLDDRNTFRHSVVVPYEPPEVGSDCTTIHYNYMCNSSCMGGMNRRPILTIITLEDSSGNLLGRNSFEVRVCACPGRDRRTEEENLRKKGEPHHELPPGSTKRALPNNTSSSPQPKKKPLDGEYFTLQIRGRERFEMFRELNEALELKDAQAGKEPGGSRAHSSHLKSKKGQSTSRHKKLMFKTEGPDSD

This assay concerns the target Cellular tumor antigen p53 (Homo sapiens) (UniProt P04637). The experiment in a line: Primary qHTS for small molecule compounds that upregulate eGFP-tagged delta133p53alpha (in N-terminal) cells. (AID 2060322). Further: nearly all actives have a fitted effect of over 75% in size.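 On activation: cells pre-induced with doxycycline then dosed without doxycycline; series mostly up to about 56 µM; 0% = DMSO vehicle and 100% = reference activator.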 The conditions noted are these: NCI-H358 eGFP-delta133p53alpha fluorescence, 24 h; activation: active compounds read high. The essentials:
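NCI-H358 cells pre-induced 24 h with 10 ng/ml doxycycline for eGFP-delta133p53alpha, plated dox-free and exposed 24 h at 37C to titrated compounds. Fixed, Hoechst-stained; gated GFP peak intensity by laser scanning cytometry, normalized to DMSO (0%) and 57.5 uM 5-azacytidine (100%).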
With `CC(C)=CCC(O)[C@](C)(O)C1[C@H](O)C[C@@]2(C)C3CC=C4C(C[C@H](O)[C@@H](O[C@@H]5O[C@H](CO)[C@@H](O)[C@H](O)[C@H]5O)C4(C)C)[C@]3(C)C(=O)C[C@]12C` (stereo partly specified), the activation is 10.7% (inactive).

Turning to `O=C(/C=C/c1ccccc1)OC[C@]12O[C@H]1[C@@H](O)[C@@H]1C=CO[C@@H](O[C@@H]3O[C@H](CO)[C@@H](O)[C@H](O)[C@H]3O)[C@@H]12`, the activation was 7.14% (inactive). On the same count and under the same terms, then `CC(O)(CC(=O)O)CC(=O)OCc1ccc(O[C@@H]2O[C@H](CO)[C@@H](O)[C@H](O)[C@H]2O)cc1` (stereo partly specified), with -13.7% (inactive); and `CC1CCC2(C=O)C(CO)=CCCC2C1(C)CC(=O)O` (stereo unspecified), with -0.763% (inactive); and `C=C1C2CCC3CC2(CC(O)C2(O)C1CC(OC1OC(CO)C(O)C(O)C1O)C2(C)C)CC3(C)O` (stereo unspecified), with 19.6% (inactive). Still for that read-out and setting: in the case of `COc1cccc2c1CCC[C@H]2CN(C)CCc1ccc2ccoc2c1` it was -3.57% (inactive); in that of `CC(C)NC[C@H](O)COc1ccc(CCOCC2CC2)cc1`, 1.67% (inactive); in that of `C/C(=C/CCC(CO)C1CCC2(C)C3CCC4C(C)(C)C(OC5OC(CO)C(O)C(O)C5O)CC(O)C45CC35CCC12C)COC1OC(CO)C(O)C(O)C1O` (stereo unspecified), -10.7% (inactive). On the same count and under the same terms, then `CC(=O)c1cc2c(cc1O)OC(C)(C)C=C2`, with 14.3% (inactive); and `CC(C)(C)CCN1C[C@@H]2C(CNC(=O)c3cc(Cl)cc(Cl)c3)[C@@H]2C1` (stereo partly specified), with 26.3% (inactive).

Consider `C=C1C(=O)O[C@@H]2[C@H]1CC(=O)[C@H](C)[C@@](O)(C(=O)/C=C/C)[C@H]2OC(=O)C(C)CC` (stereo partly specified), for which the Potency was 5.88 µM (active).
